Data on 62 molecules can be found in PubChem BioAssay AID1259249 (Broad Institute, 2017).

Several values for one entry are separate records, joined by “and”; a condition that tells them apart may be missing. Equal entries are not always repeated. The campaign covered roughly 86,000 compounds. About 220 (0.26%) were called active. The sample as a whole holds a higher share of actives than the screen did. A number with no mark means an inactive call.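 Rule for the calls: active = mean growth activity at or below -80% and every replicate also at or below -80%; inconclusive = mean at or below -80% but some replicate above -80%; inactive = mean growth activity above -80%.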

The nature of the experiment: C. difficile growth inhibitors, primary screen, HTS (AID 1259249).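 Note: 0% = DMSO wells and -100% = levofloxacin 16 µg/mL wells.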 The note with it: Clostridium difficile clinical isolate growth, OD600, 24 h; hits give low values; screened at 16 µg/mL (by protocol).
With `O=C(C1CCC1)N1C[C@H]2[C@@H](c3ccccc31)[C@H](CO)N2C(=O)Nc1cccc(F)c1`, the growth activity, negative = inhibition is -2.73%.

`COc1ccccc1S(=O)(=O)N1C[C@@H]2N[C@H](C1)C2c1ccc(-c2cccc(C)c2)cc1` (some centres not stated): the growth activity, negative = inhibition was 66.4% and 49%.

In the case of `CC(=O)Nc1ccc2c(c1)C(=O)N(C)[C@@H]1CC[C@H](CC(=O)NCc3ccccc3)O[C@H]1CO2`, the growth activity, negative = inhibition was 6.07%.

As for `CN(C)CC(=O)N[C@@H]1CC[C@H](CC(=O)NCc2ccc(Cl)cc2)O[C@H]1CO`, the growth activity, negative = inhibition is 3.53%.

For the molecule `CCN1[C@@H]2c3cccc(=O)n3C[C@H]1[C@H](CO)[C@H]2C(=O)NC1Cc2ccccc2C1`, the growth activity, negative = inhibition is -3.73%.

With `COCC(=O)N1CC2(C1)[C@@H](c1ccc(-c3cccc(F)c3)cc1)[C@@H](CO)N2C(=O)COC`, the growth activity, negative = inhibition is -0.178%.

Take `COc1ccc2c3c(n(C)c2c1)[C@@H](CO)N(C(=O)CN1CCOCC1)CC31CCN(Cc2ccncc2)CC1`: the growth activity, negative = inhibition was -2.85%.

For `Cc1ccccc1S(=O)(=O)NCC[C@@H]1CC[C@H](NC(=O)C2CCC2)[C@@H](CO)O1`, the growth activity, negative = inhibition was 2.36%.

Take `O=C(c1cccc(F)c1)N1CC[C@@H]2[C@H](CO)Nc3ccc(-c4ccccc4)cc3[C@@H]21`: the growth activity, negative = inhibition is 6.91%.

Turning to `CN1C(=O)c2cc(NC(=O)C3CC3)ccc2OC[C@@H]2O[C@H](CC(=O)NCC3CCCCC3)CC[C@@H]21`, the growth activity, negative = inhibition was -3.31%.

`CC(C)NC(=O)N(C)C[C@H]1Oc2ncc(-c3cccc(C#N)c3)cc2C(=O)N([C@@H](C)CO)C[C@H]1C`: the growth activity, negative = inhibition was 5.25%.

On to `CN(C)CC#Cc1ccc([C@H]2[C@H]3CN(C(=O)c4cccc(F)c4)CC(=O)N3[C@H]2CO)cc1`, for which the growth activity, negative = inhibition is 2.12%.

As to `N#C[C@@H]1[C@H](c2ccc(C#CC3CCCCC3)cc2)[C@@H](CO)N1S(=O)(=O)c1ccccc1`, the growth activity, negative = inhibition is -14.1%.

Consider `O=C(NCC[C@H]1CC[C@H](NS(=O)(=O)c2cccc(F)c2)[C@H](CO)O1)C1CCCCC1`, for which the growth activity, negative = inhibition was -5.15%.

For `CO[C@H]1CN(C)C(=O)c2cc(NS(=O)(=O)c3ccccc3C)ccc2OC[C@@H](C)NC[C@@H]1C`, the growth activity, negative = inhibition was -1.27%.

As to `COc1ccc(C#Cc2ccc([C@@H]3[C@H](CO)N4C(=O)CN(C(C)=O)C[C@@H]34)cc2)cc1`, the growth activity, negative = inhibition is -6.73%.

In the case of `CO[C@@H]1CN(C)C(=O)c2ccc(NC(=O)C3CC3)cc2OC[C@H](C)N(C(C)=O)C[C@H]1C`, the growth activity, negative = inhibition was 0.555%.

On to `COc1ccccc1C#Cc1ccc2c(c1)O[C@H](CN(C)Cc1cccnc1)[C@@H](C)CN([C@H](C)CO)S2(=O)=O`, for which the growth activity, negative = inhibition is 2.69%.

Take `COc1ccc(S(=O)(=O)N(C)C[C@@H]2OCCCC[C@H](C)Oc3ccc(NC(=O)Nc4ccccc4)cc3C(=O)N([C@H](C)CO)C[C@H]2C)cc1`: the growth activity, negative = inhibition is -1.33%.

`O=C(c1cnccn1)N1CC2(C1)[C@H](c1ccccc1)[C@H](CO)N2C(=O)c1ccccc1`: the growth activity, negative = inhibition is -0.792%.

Turning to `CO[C@@H]1CN(C)C(=O)c2cc(NC(=O)Nc3cccc(Cl)c3)ccc2OC[C@@H](C)N(C)C[C@@H]1C`, the growth activity, negative = inhibition is -2.08%.

Turning to `COc1cccc(S(=O)(=O)N(C)C[C@@H]2Oc3ncc(-c4cccc(C(=O)N(C)C)c4)cc3C(=O)N([C@H](C)CO)C[C@H]2C)c1`, the growth activity, negative = inhibition is -3.2%.

Take `CCC(=O)N1CC(=O)N2[C@@H](CO)[C@H](c3ccc(C#CC4CCCC4)cc3)[C@@H]2C1`: the growth activity, negative = inhibition was -2.43%.

As for `COc1cccc(NC(=O)C[C@@H]2CC[C@H]3[C@@H](COc4ccc(NC(=O)C5CCC5)cc4C(=O)N3C)O2)c1`, the growth activity, negative = inhibition is -1.63%.

For `O=C(Nc1cc(F)ccc1F)N1C[C@H]2[C@@H](c3ccccc31)[C@@H](CO)N2CC1CCCC1`, the growth activity, negative = inhibition was 8.3%.

As to `Cc1nc(N2[C@H](CO)[C@H](c3ccccc3)[C@H]2CNCC2CCC2)sc1C`, the growth activity, negative = inhibition was 8.18%.

`O=C(O)C[C@@H]1CC[C@H](NC(=O)CCN2CCCCC2)[C@H](CO)O1`: the growth activity, negative = inhibition is -9.12%.

Take `COc1ccccc1NC(=O)N1CC(=O)N2[C@H](C1)[C@H](c1ccc(C#Cc3ccccc3)cc1)[C@@H]2CO`: the growth activity, negative = inhibition is 12.6%.

As for `O=C(Cc1ccccc1)N1CC2(C1)[C@H](c1ccccc1)[C@@H](CO)N2C(=O)c1cccnc1`, the growth activity, negative = inhibition was 1.92%.

For `C[C@@H]1CCCCO[C@H](CN(C)C(=O)NC2CCCCC2)[C@H](C)CN([C@H](C)CO)C(=O)c2cc(NC(=O)c3ccncc3)ccc2O1`, the growth activity, negative = inhibition was -3.74%.

With `CC=Cc1ccc2n(c1=O)C[C@H]1[C@H](CO)[C@@H](C(=O)NC3CCCC3)[C@@H]2N1C(=O)c1cnccn1` (mixture of isomers), the growth activity, negative = inhibition was 3.3%.

Regarding `CO[C@H]1CN(C)C(=O)c2ccc(NC(=O)C3CCCC3)cc2OC[C@H](C)N(C(=O)CC2CC2)C[C@@H]1C`, the growth activity, negative = inhibition was -4%.

On to `COc1ccc2c3c(n(C)c2c1)[C@H](CO)N(C(=O)Cc1ccccc1)CC31CCN(C)CC1`, for which the growth activity, negative = inhibition is -5.17%.

On to `C[C@H](O)C#Cc1ccc2c(c1)O[C@@H](CN(C)C(=O)C1CCCCC1)[C@H](C)CN([C@@H](C)CO)S2(=O)=O`, for which the growth activity, negative = inhibition is -2.82%.

For the molecule `C[C@@H]1CCCCO[C@H](CN(C)CC2CCCCC2)[C@H](C)CN([C@H](C)CO)C(=O)c2cc(NS(=O)(=O)c3ccc(F)cc3)ccc2O1`, the growth activity, negative = inhibition is 11.3%.

For `C[C@@H]1CN([C@@H](C)CO)C(=O)c2cc(NC(=O)Nc3ccc4c(c3)OCO4)ccc2O[C@@H](C)CCCCO[C@H]1CN(C)C(=O)Nc1ccc(C(F)(F)F)cc1`, the growth activity, negative = inhibition was 3.76%.

As for `CCCC(=O)Nc1ccc2c(c1)OC[C@H](C)N(Cc1ccc(F)cc1)C[C@H](C)[C@H](OC)CN(C)C2=O`, the growth activity, negative = inhibition was -2.55%.

With `CCCNC(=O)Nc1ccc2c(c1)OC[C@H](C)N(CCC(F)(F)F)C[C@H](C)[C@@H](OC)CN(C)C2=O`, the growth activity, negative = inhibition was -16.2%.

On to `CN1c2ccc(-c3cccc(F)c3)cc2[C@H]2[C@H](CCN2C(=O)c2cccc(F)c2)[C@H]1CO`, for which the growth activity, negative = inhibition is -1.71%.

On to `O=C(C1CCCC1)N1CC(=O)N2[C@H](C1)[C@@H](c1ccc(-c3ccccc3F)cc1)[C@@H]2CO`, for which the growth activity, negative = inhibition was 2.69%.

As for `CC=Cc1ccc2n(c1=O)C[C@H]1[C@H](CO)[C@@H](C(=O)NC3CCCC3)N(Cc3cccnc3)[C@@H]21` (mixture of isomers), the growth activity, negative = inhibition is 1.31%.

Regarding `CCO[C@H]1OC(C(=O)N2CCCCCCC2)=C[C@@H](c2ccc(C(F)(F)F)cc2)[C@@H]1CCCO`, the growth activity, negative = inhibition was 9.8%.

In the case of `CCCN1[C@H](C(=O)N[C@H](C)c2ccccc2)[C@@H](CO)[C@@H]2Cn3c(ccc(-c4cccc(F)c4)c3=O)[C@@H]21`, the growth activity, negative = inhibition is 14.4%.

For the molecule `CCNC(=O)C[C@H]1CC[C@@H]2[C@H](COc3ccc(NC(=O)Nc4cccc(Cl)c4)cc3C(=O)N2C)O1`, the growth activity, negative = inhibition is -2.43%.

For the molecule `O=C(N[C@H]1CC[C@H](CCNS(=O)(=O)c2ccc(F)cc2)O[C@H]1CO)c1cccc(F)c1`, the growth activity, negative = inhibition was -5.13%.

With `CS(=O)(=O)N1[C@H](C#N)[C@H](c2ccccc2-c2ccc(F)cc2)[C@@H]1CO`, the growth activity, negative = inhibition was 7%.

In the case of `COc1cc(C(=O)NC2CCN(C)CC2)ccc1Nc1ncc2c(n1)N(C1CCC(O)CC1)CCC(=O)N2C` (configuration not stated), the growth activity, negative = inhibition is -0.491%.

For the molecule `CO[C@H]1CN(C)C(=O)c2cc(NC(=O)C3CC3)ccc2OC[C@H](C)N(Cc2ccccc2)C[C@H]1C`, the growth activity, negative = inhibition is -3.86%.

With `O=C(C1CCOCC1)N1CC2(C1)[C@H](c1ccccc1)[C@H](CO)N2Cc1ccc(Cl)cc1`, the growth activity, negative = inhibition was -1.43%.

For the molecule `N[C@@H]1CC[C@H](CCn2cc(C3CC3)nn2)O[C@@H]1CO`, the growth activity, negative = inhibition is 5.59%.

Regarding `N#C[C@@H]1[C@H](c2ccc(-c3cccnc3)cc2)[C@H](CO)N1C(=O)C1CC1`, the growth activity, negative = inhibition is -3.1%.

On to `CO[C@H]1CN(C)C(=O)c2ccc(NC(=O)c3cnccn3)cc2OC[C@H](C)N(C)C[C@@H]1C`, for which the growth activity, negative = inhibition is 4.99%.

As to `COc1ccc(C#Cc2cnc3c(c2)C(=O)N([C@H](C)CO)C[C@@H](C)[C@H](CN(C)C(=O)Nc2cccc(OC)c2)O3)cc1`, the growth activity, negative = inhibition is -9.72%.

In the case of `CN1C(=O)c2cc(NC(=O)c3cnccn3)ccc2OC[C@H]2O[C@@H](CC(=O)NCC3CCCCC3)CC[C@@H]21`, the growth activity, negative = inhibition is 0.457%.

Regarding `CCCNC(=O)C[C@H]1C[C@H]2c3cc(NC(=O)NC4CCCCC4)ccc3O[C@H]2[C@H](CO)O1`, the growth activity, negative = inhibition was -4.2%.

`O=C(O)CCCCCCC(=O)NOCc1ccccc1`: the growth activity, negative = inhibition is -0.197%.

On to `COc1ccc2c3c([nH]c2c1)[C@@H](CO)N(C(=O)c1ccccc1)CC31CCN(Cc2cccnc2)CC1`, for which the growth activity, negative = inhibition was 3.57%.

Consider `C[C@H](NC(=O)[C@@H]1[C@@H](CO)[C@@H]2Cn3c(ccc(-c4cccc(F)c4)c3=O)[C@@H]2N1C)c1ccccc1`, for which the growth activity, negative = inhibition was -2.53%.

`COc1ccc2c3c(n(C)c2c1)[C@H](CO)N(C(=O)c1ccncc1)CC31CCN(CC2CC2)CC1`: the growth activity, negative = inhibition was -4.02%.

For the molecule `COCc1cn(CC[C@@H]2CC[C@@H](NC(=O)Nc3ccc(C(F)(F)F)cc3)[C@H](CO)O2)nn1`, the growth activity, negative = inhibition is 1.56%.

Turning to `O=C(C1CCOCC1)N1CC(=O)N2[C@H](CO)[C@H](c3ccc(C#Cc4cccc(F)c4)cc3)[C@H]2C1`, the growth activity, negative = inhibition was -20.7%.

For `O=C(C[C@H]1CC[C@H]2[C@@H](COC[C@H](O)CN2C(=O)Nc2ccc(Cl)cc2)O1)NCC1CC1`, the growth activity, negative = inhibition is 7.11%.
